HepG2 tox-1: counter-screen for TGF-b inhibitors: cytotoxicity in HepG2 cells. HepG2 CAGA-GFP viability, ATP luminescence, 18 h. Potency, µM (titrated, usually from 46.1 µM), inactives show top-dose activity change, negative = cytotoxicity, usual class: cytotoxic. 0.76% of 410,000 active. AID 588856
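CellTiter-Glo luminescence gave cytotoxicity after 18 hours at 37 degrees C. The cells were HepG2 CAGA-GFP in 1% FBS DMEM, stimulated with 500 pg/mL TGF-beta after compound addition. %Activity was normalised to no-cell wells (complete cell-killing) and DMSO (no toxicity), and curves were fitted and classified.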
TGFb SMAD3 inh: TGF-b pathway inhibition; 1.2% of 410,000 active; Potency, µM (series often up to 46.1 µM), for the others: top-dose activity, negative = inhibition, hits mostly inhibitors; HepG2 CAGA-GFP TGF-b/SMAD3 reporter, GFP fluorescence, 18 h; TGF-beta stimulated, 500 pg/mL final; note: % is set by controls: 0 for no effect and ±100 for the full control effect; nearly all actives have a fitted effect of over 65% in size
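HEPG2 CAGA-GFP, 1000 cells/well; 2 h settle, 37 C; cpd via pin tool; TGF-b 500 pg/mL final; 18 h, 37 C; GFP imaging ex488/em500-530; %Activity normalised to -TGF-b and +DMSO controls; CRC fit, curve class.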
S2 tox: reduces viability in counter-screen for ATXN expression inhibitors; S2 cells (HEK-293 line with an ATXN2-luciferase reporter) viability, CellTiter-Fluor protease fluorescence, 24 h; AID 651635; Potency, µM (series often up to 56.7 µM), usual class: cytotoxic; 0.49% of 400,000 active; note: nearly all actives have a fitted effect of over 40% in size
HT1080 IDH1KD tx: kills HT-1080 cells with IDH1 knockdown | Potency, µM (highest dose often 46.1 µM), for the others: top-dose activity, negative = toxicity, most hits filed as cytotoxic | 2% of 360,000 active | HT-1080 IDH1 knockdown viability, ATP luminescence, 48 h;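 note: 0% = DMSO wells and -100% = cell-free medium wells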
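% activity derives from luminescence (CellTiter-Glo), normalised to DMSO and no-cell wells. HT-1080-IDH1KD cells, 750/well, had 48 h compound exposure at 37 °C.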
ATXN2 expr inh: ATXN2 expression inhibition; HEK-293 ATXN2-luciferase reporter, luminescence, 24 h; 0.72% of 360,000 active; AID 1745845; Potency, µM (top dose mostly 57 µM), for inactives: top-dose activity change, negative = inhibition, hits mostly inhibitors; note: % is set by controls: 0 for no effect and ±100 for the full control effect; nearly all actives have a fitted effect of over 55% in size
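ATXN2-luciferase reporter cells (luciferase flanked by upstream and downstream ATXN2 gene portions) were treated 24 h at 37 °C with compounds at up to 57 uM. SteadyGlo luminescence gave expression; GF-AFC fluorescence gave viability.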
HT1080NT lethal: kills 2HG-producing HT-1080-NT fibrosarcoma cells. HT-1080-NT fibrosarcoma viability, CellTiter-Glo ATP luminescence, 48 h. Potency, µM (series often up to 46.1 µM), for the others: at the top dose activity, negative = less viability, most hits filed as cytotoxic. 1.6% of 360,000 active. AID 686970;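 note: NT is the 2HG producing partner of a matched IDH1 knockdown line; 0% = DMSO-treated cells and -100% = media-only wells without cells; nearly all actives have a fitted effect of over 55% in size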
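Toxicity toward the 2HG-producing NT line was scored as %Activity, normalised to DMSO and no-cell wells, from CellTiter-Glo luminescence after 48 hours' treatment.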
TGFb confirm: TGF-b pathway inhibition, cherry-pick retest. HepG2 CAGA-GFP TGF-b reporter, GFP fluorescence, 18 h; cells stimulated with TGF-beta, 500 pg/mL. Potency, µM (series often up to 46.1 µM), for inactives: at the highest dose activity, negative = inhibition, most hits filed as inhibitors. 63% of 1,600 active. shares compounds with TGFb SMAD3 inh; note: % is set by controls: 0 for no effect and ±100 for the full control effect; nearly all actives have a fitted effect of over 65% in size
HepG2 tox-2: HepG2 cytotoxicity, TGF-b inhibitor counterscreen; HepG2 CAGA-GFP viability, ATP luminescence, 18 h; cells stimulated with TGF-beta, 500 pg/mL; 27% of 1,600 active; Potency, µM (highest dose often 46.1 µM), inactives show at the highest dose activity, negative = cytotoxicity, most hits filed as inhibitors; shares compounds with TGFb SMAD3 inh; note: % is set by controls: 0 for no effect and ±100 for the full control effect; nearly all actives have a fitted effect of over 70% in size
TGFb CCL64 inh: TGF-b inhibition, CCL64 orthogonal assay | shares compounds with TGFb SMAD3 inh | CCL64 CAGA-GFP reporter, TGF-b stimulated, GFP fluorescence, 18 h | Potency, µM (series often up to 46.1 µM), without a hit: at the top dose activity, negative = inhibition, usual class: inhibitors | 41% of 1,600 active; note: nearly all actives have a fitted effect of over 65% in size
COP TGFb inh: validation of TGF-b inhibitors in HepG2 COP promoter reporter. AID 720537. shares compounds with TGFb SMAD3 inh. 3% of 1,600 active. Potency, µM (titrated, usually from 46.1 µM), for inactives: top-dose activity, negative = inhibition, hits mostly inhibitors. HepG2 COP-GFP TGF-b reporter, GFP fluorescence, 18 h; cells stimulated by added recombinant TGF-beta; note: nearly all actives have a fitted effect of over 70% in size
An asterisk follows results filed as active; i = inactive; ? = inconclusive; . = not tested or not shown; ! = not active in a repeat; [ ] = another dose, or the depositor's remark. Sampled rows, rich in hits. Any-hit rate of the full collection: about 3.8%. Calls come from the whole dose curve; as a rule, active = well fitted curve in the direction sought with a large enough effect; inconclusive = small, poorly fitted or top-dose-only effect, or another doubt; inactive = no such curve, though single readings can be large; an effect the other way counts as inactive or inconclusive. Potency is the fitted concentration of half-maximal effect.

SMILES	HepG2 tox-1	TGFb SMAD3 inh	S2 tox	HT1080 IDH1KD tx	ATXN2 expr inh	HT1080NT lethal	TGFb confirm	HepG2 tox-2	TGFb CCL64 inh	COP TGFb inh
CNc1cc(Cl)c2nonc2c1[N+](=O)[O-]	-137%	5.6µM*	22µM*	5.8µM*	28µM*	3.3µM*	3.3µM*	13µM*	2.6µM*	?
CC(=O)c1cn(Cc2ccc(F)cc2)c2ccccc12	-25%	?	i	-16%	-27%	-5%	9.2µM*	4.1µM*	3%	17%
C=C1C(=O)O[C@H]2[C@H]1[C@H](OC(=O)CC(=O)O[C@@H]1C[C@@H](C)[C@@H]3C=CC(=O)[C@@]3(C)[C@H]3OC(=O)C(=C)[C@H]13)C[C@@H](C)[C@H]1C=CC(=O)[C@]12C	-65%	?	?	?	?	?	.	.	.	.
CCN(CCCl)c1cc(CN(C)C)cc(NC(=O)c2ccc(C(=O)Nc3cc(CN(C)C)cc(N(CC)CCCl)c3)cc2)c1	-104%	4µM*	.	2.9µM*	0.71µM*	7.3µM*	1µM*	1µM*	1µM*	?
Clc1ccc(Cc2nn3c(Cn4nnc5ccccc54)nnc3s2)cc1	-30%	23%	i	?	-1%	-4%	.	.	.	.
COC(=O)C1=C(c2ccc(-c3ccccc3)c(F)c2)C[C@@H]2CC[C@H]1N2C(=O)N1CCC(C)CC1	0%	4.5µM*	?	?	-35%	?	7.3µM*	?	9.2µM*	18%
NC(=O)c1cn(C2OC(CO)C(O)C2O)c2ncnc(N)c12 (centres undefined)	-47%	0.11µM*	.	0.12µM*	0.28µM*!	0.33µM*	0.092µM*	0.065µM*	0.23µM*	-12%
COc1cc2cc(C(=O)N3CC(COS(C)(=O)=O)c4ccc(O)cc43)[nH]c2c(OC)c1OC (centres undefined)	-92%	0.089µM*	0.34µM*	0.13µM*	0.3µM*	2.9µM*	0.0058µM*	0.033µM*	0.0058µM*	42%
CCCOc1ccc(CSc2nc3ccccc3[nH]2)cc1	-46%	10µM*	?	11µM*	4%	?	-15%	?	?	4%
CCOc1ccc(CCNC(=O)c2cnc3sc(N4CCCC4)nn3c2=O)cc1	-8%	?	.	.	.	.	.	.	.	.
COc1ccc(C(c2nnnn2-c2ccc(OC)cc2)N2CCC(n3c(=O)[nH]c4ccccc43)CC2)cc1 (centres undefined)	-2%	11µM*	?	?	?	?	16µM*	-27%	13µM*	51%
CC(C)CN1C(=S)SC(C)(C)C1n1oc(=O)n(-c2ccc(Cl)cc2)c1=O (centres undefined)	-34%	?	?	?	?	?	.	.	.	.
Cc1oc2ccc(O)c(CN3CCCCCC3)c2c1C(=O)Nc1cccc(Cl)c1C	-18%	?	.	.	.	.	.	.	.	.
COc1cccc(C2CC3C(=O)C=CC2N3Cc2ccccc2)c1 (centres undefined)	-18%	0%	i	-26%	?	-23%	.	.	.	.
Cc1sc2c(c1C)C(c1ccc(Cl)cc1)=N[C@@H](CC(=O)OC(C)(C)C)c1nnc(C)n1-2	.	.	.	.	10%	.	.	.	.	.
C=CCC1(C(C)CC)C(=O)NC(=O)NC1=O (centres undefined)	.	.	i	.	3%	.	.	.	.	.
COc1ccc(OC)c(NP(=O)(Oc2ccc(Cl)cc2)Oc2ccc(Cl)cc2)c1	0%	-17%	i	0%	8%	1%	.	.	.	.
ClCCN(CCCl)c1ccc(/C=C/c2sc3ccccc3[n+]2CCCCI)cc1	-15%	?	.	.	.	.	.	.	.	.
O=C1NCN(c2ccccc2)C12CCN(C(CCc1ccccc1)c1nnnn1Cc1ccccc1)CC2 (centres undefined)	-1%	18µM*	?	?	?	?	15µM*	?	12µM*	76%
NC(=O)c1c(Br)n(C2OC(CO)C(O)C2O)c2ncnc(N)c12 (centres undefined)	-18%	1.4µM*	?	7.3µM*	21µM*	?	2.1µM*	?	?	20%
COc1ccc2[nH]c3c(c2c1)CCN1C(=O)C(CC(=O)NCc2cccc(C(F)(F)F)c2)C[C@H](C(=O)N2CCCCC2)[C@@]31C (some centres undefined)	2%	10µM*	?	-16%	0%	-4%	8.2µM*	-17%	4.6µM*	3%
O=[N+]([O-])c1ccc(N(CCO)CCO)c2c1no[n+]2[O-]	-115%	7.1µM*	.	5.8µM*	.	8.2µM*	10µM*	13µM*	12µM*	?
CN1CCN(c2ccc([N+](=O)[O-])c3no[n+]([O-])c23)CC1	8.9µM*	3.2µM*	.	4.6µM*	2.4µM*!	2.9µM*	4.1µM*	5.2µM*	3.3µM*	?
CC[C@@]1(O)C(=O)OCc2c1cc1n(c2=O)Cc2cc3c(N)cccc3nc2-1	-5%	0.56µM*	?	1.3µM*	-10%	2.1µM*	1.2µM*	0.41µM*	-17%	-1%
O=C(Oc1ccc2ccc(OC(=O)N3CCCCCC3)cc2c1)N1CCCCCC1	9%	?	?	2%	-11%	4%	.	.	.	.

Screening data as filed in PubChem BioAssay.
